In PubChem BioAssay AID1076 (NMMLSC, 2008):
The source made the active and inactive calls.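 Rule for the calls: active = cell event count below 40, meaning activity score above 60 where score is 100 minus count; inactive = the rest.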

Assay: LNCaP cell loss by flow event count, confirmation, cytotoxicity control for prostate differentiation activator project, single point (AID 1076);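 note: counts scatter-gated live cells after medium removal discards detached dead cells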
Details: flow cytometry event count, 4 d, at 100 µM, stronger effect = lower value

SMILES | cell event count
CCOC(=O)CSc1nnc(CNC(=O)c2ccccc2OC)n1-c1ccc(OC)cc1 | 256 (inactive)
Cc1ccccc1-c1nc(CN2CCCC(C(=O)NCCCN3CCOCC3)C2)c(C)o1 (stereo unspecified) | 145 (inactive)
Cn1cc(CNC(=O)C2c3ccccc3Oc3ccccc32)cn1 | 465 (inactive)
CN1C(=O)c2ccc(S(=O)(=O)c3ccc(C(=O)O)cc3)cc2C1=O | 195 (inactive)
COc1ccc(OC)c(N=Cc2c(O)[nH]c3ccccc23)c1 | 207 (inactive)
O=C(CCNC(=O)Cn1ccc2ccccc2c1=O)NCCCN1CCN(c2ccccc2F)CC1 | 112 (inactive)
CCOc1ccccc1NC(=O)CCC(=O)O | 239 (inactive)
COc1ccc(/C=N/c2nc3ccccc3n2C)cc1OC | 90 (inactive)
COc1ccc(CC(=O)Nc2ccc(-c3nnc(-c4ccc(C)cc4)o3)cc2)cc1 | 24 (inactive)
COc1ccc2c(c1OC)C(=O)N(C(C)C(=O)O)C2=O (stereo unspecified) | 56 (inactive)
CCN1CCN(c2cc(C)c3cc(NC(=O)c4ccc(Br)o4)ccc3n2)CC1 | 36 (inactive)
Cc1cc(=O)c2ccccc2[nH]1 | 143 (inactive)
CCOC(=O)c1c(C)[nH]c(C(=O)COC(=O)C2CC2C)c1C (stereo unspecified) | 37 (inactive)
Cc1cc(C)nc(N2CCC(C(=O)Nc3ccc(Oc4ccccc4)cc3)CC2)n1 | 145 (inactive)
Cc1ccc(OCC(O)Cn2c(=N)n(CCN3CCCCC3)c3ccccc32)cc1 (stereo unspecified) | 13 (inactive)
O=C(NCCCN1CCOCC1)c1cc2c(s1)CSC2 | 191 (inactive)
COc1ccc(-c2cc(C(=O)NCc3ccc(Cl)cc3)no2)cc1OC | 172 (inactive)
CCN(CCCNS(=O)(=O)c1ccc2c(c1)oc(=O)n2C)c1cccc(C)c1 | 27 (inactive)
COc1ccc(-n2c(C)nc3c(cnn3-c3ccc(Cl)cc3)c2=O)cc1 | 45 (inactive)

SMILES | cell event count
Cc1ccc2c(c1)-c1c(cnn1CC(=O)Nc1ccccc1N1CCN(C)CC1)CO2 | 73 (inactive)
Oc1ccccc1CNc1nc2ccccc2n1CCN1CCCCC1 | 44 (inactive)
O=C(CSc1nc2c(c(=O)n1-c1ccc(F)cc1)SCC2)NCC1CCCO1 (stereo unspecified) | 207 (inactive)
C=CCn1cc(C(=O)N2CCN(C)CC2)c(=O)c2cc(S(=O)(=O)N3CCCC3)ccc21 | 168 (inactive)
Cc1onc(-c2ccccc2Cl)c1C(=O)N(C)C1CCCCC1 | 25 (inactive)
CN1CCN(CC(=O)Nc2ccc(Cl)cc2Cl)CC1 | 117 (inactive)
Cc1ccccc1OCc1nc(-c2ccc(NC(=O)c3ccc4c(c3)OCO4)cc2)no1 | 31 (inactive)
CN(C(=O)c1ccccn1)c1nnc(-c2cccnc2)s1 | 168 (inactive)
Cn1c(=O)[nH]c(=O)c2c1nc(Br)n2CCCSc1nc2ccccc2o1 | 8 (inactive)
COc1ccc(CCNC(=O)C2CCCN(Cc3nc(-c4ccccc4C)oc3C)C2)cc1OC (stereo unspecified) | 12 (inactive)
COc1ccc(-c2cc(C(F)(F)F)nc(N3CCN(Cc4ccccc4)CC3)n2)cc1OC | 152 (inactive)
CCc1nn(C(C)C(=O)N2CCc3ccccc3C2)c(=O)c2cc3occc3n12 (stereo unspecified) | 91 (inactive)
Cn1c(=O)cc(OCC(=O)NCCCN2CCN(c3ccccc3F)CC2)c2ccccc21 | 227 (inactive)
COc1ccc(OC)c(CNC(=O)CCNC(=O)Cn2ccc3ccccc3c2=O)c1 | 63 (inactive)
N=c1n(CCN2CCCCC2)c2ccccc2n1CC(O)COc1ccccc1 (stereo unspecified) | 20 (inactive)
CCOC(=O)c1c(NCc2ccc3c(c2)OCO3)c2ccccc2[nH]c1=O | 39 (inactive)
Cc1oc(-c2ccccc2F)nc1CN1CCC(C(=O)NCc2cccnc2)CC1 | 290 (inactive)
COc1ccccc1NC(=O)c1nc[nH]c1C(=O)Nc1ccccc1OC | 103 (inactive)
CCc1cc(C)cc(OCCNC(=O)c2ncn[nH]2)c1 | 171 (inactive)

Same assay, conditions: flow cytometry event count, 4 d, event count, at 10 µM, stronger effect = lower value

SMILES | cell event count
CCOC(=O)CSc1nnc(CNC(=O)c2ccccc2OC)n1-c1ccc(OC)cc1 | 156
Cc1ccccc1-c1nc(CN2CCCC(C(=O)NCCCN3CCOCC3)C2)c(C)o1 (stereo unspecified) | 175
Cn1cc(CNC(=O)C2c3ccccc3Oc3ccccc32)cn1 | 217
CN1C(=O)c2ccc(S(=O)(=O)c3ccc(C(=O)O)cc3)cc2C1=O | 166
COc1ccc(OC)c(N=Cc2c(O)[nH]c3ccccc23)c1 | 112
O=C(CCNC(=O)Cn1ccc2ccccc2c1=O)NCCCN1CCN(c2ccccc2F)CC1 | 126
CCOc1ccccc1NC(=O)CCC(=O)O | 200
COc1ccc(/C=N/c2nc3ccccc3n2C)cc1OC | 35.5
COc1ccc(CC(=O)Nc2ccc(-c3nnc(-c4ccc(C)cc4)o3)cc2)cc1 | 112
COc1ccc2c(c1OC)C(=O)N(C(C)C(=O)O)C2=O (stereo unspecified) | 53.5
CCN1CCN(c2cc(C)c3cc(NC(=O)c4ccc(Br)o4)ccc3n2)CC1 | 233
Cc1cc(=O)c2ccccc2[nH]1 | 91
CCOC(=O)c1c(C)[nH]c(C(=O)COC(=O)C2CC2C)c1C (stereo unspecified) | 976
Cc1cc(C)nc(N2CCC(C(=O)Nc3ccc(Oc4ccccc4)cc3)CC2)n1 | 398
Cc1ccc(OCC(O)Cn2c(=N)n(CCN3CCCCC3)c3ccccc32)cc1 (stereo unspecified) | 96
O=C(NCCCN1CCOCC1)c1cc2c(s1)CSC2 | 52.5
COc1ccc(-c2cc(C(=O)NCc3ccc(Cl)cc3)no2)cc1OC | 255
CCN(CCCNS(=O)(=O)c1ccc2c(c1)oc(=O)n2C)c1cccc(C)c1 | 151
COc1ccc(-n2c(C)nc3c(cnn3-c3ccc(Cl)cc3)c2=O)cc1 | 84

SMILES | cell event count
Cc1ccc2c(c1)-c1c(cnn1CC(=O)Nc1ccccc1N1CCN(C)CC1)CO2 | 142
Oc1ccccc1CNc1nc2ccccc2n1CCN1CCCCC1 | 176
O=C(CSc1nc2c(c(=O)n1-c1ccc(F)cc1)SCC2)NCC1CCCO1 (stereo unspecified) | 132
C=CCn1cc(C(=O)N2CCN(C)CC2)c(=O)c2cc(S(=O)(=O)N3CCCC3)ccc21 | 118
Cc1onc(-c2ccccc2Cl)c1C(=O)N(C)C1CCCCC1 | 188
CN1CCN(CC(=O)Nc2ccc(Cl)cc2Cl)CC1 | 198
Cc1ccccc1OCc1nc(-c2ccc(NC(=O)c3ccc4c(c3)OCO4)cc2)no1 | 154
CN(C(=O)c1ccccn1)c1nnc(-c2cccnc2)s1 | 240
Cn1c(=O)[nH]c(=O)c2c1nc(Br)n2CCCSc1nc2ccccc2o1 | 96
COc1ccc(CCNC(=O)C2CCCN(Cc3nc(-c4ccccc4C)oc3C)C2)cc1OC (stereo unspecified) | 190
COc1ccc(-c2cc(C(F)(F)F)nc(N3CCN(Cc4ccccc4)CC3)n2)cc1OC | 376
CCc1nn(C(C)C(=O)N2CCc3ccccc3C2)c(=O)c2cc3occc3n12 (stereo unspecified) | 123
Cn1c(=O)cc(OCC(=O)NCCCN2CCN(c3ccccc3F)CC2)c2ccccc21 | 401
COc1ccc(OC)c(CNC(=O)CCNC(=O)Cn2ccc3ccccc3c2=O)c1 | 73
N=c1n(CCN2CCCCC2)c2ccccc2n1CC(O)COc1ccccc1 (stereo unspecified) | 178
CCOC(=O)c1c(NCc2ccc3c(c2)OCO3)c2ccccc2[nH]c1=O | 357
Cc1oc(-c2ccccc2F)nc1CN1CCC(C(=O)NCc2cccnc2)CC1 | 364
COc1ccccc1NC(=O)c1nc[nH]c1C(=O)Nc1ccccc1OC | 257
CCc1cc(C)cc(OCCNC(=O)c2ncn[nH]2)c1 | 54
